Source: article PMC4336329 (PLoS ONE, 2015)
Screen size: about 310,000 compounds; about 14,000 (4.5%) showed an effect of 50% or more. The effect is printed as a negative number. This is one part of a sample in which strong results are shown more often than they occur.

molecular target: human ether-à-go-go-related gene (hERG) potassium channel (human, UniProt Q12809); experiment: primary screen, population patch clamp on CHO cells stably expressing hERG; higher = less effect of the substance
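Note: peak tail current of the secondary pulse compared with the same well before compound.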

human ether-à-go-go-related gene (hERG) potassium channel, sequence (Q12809 whole entry, looked up): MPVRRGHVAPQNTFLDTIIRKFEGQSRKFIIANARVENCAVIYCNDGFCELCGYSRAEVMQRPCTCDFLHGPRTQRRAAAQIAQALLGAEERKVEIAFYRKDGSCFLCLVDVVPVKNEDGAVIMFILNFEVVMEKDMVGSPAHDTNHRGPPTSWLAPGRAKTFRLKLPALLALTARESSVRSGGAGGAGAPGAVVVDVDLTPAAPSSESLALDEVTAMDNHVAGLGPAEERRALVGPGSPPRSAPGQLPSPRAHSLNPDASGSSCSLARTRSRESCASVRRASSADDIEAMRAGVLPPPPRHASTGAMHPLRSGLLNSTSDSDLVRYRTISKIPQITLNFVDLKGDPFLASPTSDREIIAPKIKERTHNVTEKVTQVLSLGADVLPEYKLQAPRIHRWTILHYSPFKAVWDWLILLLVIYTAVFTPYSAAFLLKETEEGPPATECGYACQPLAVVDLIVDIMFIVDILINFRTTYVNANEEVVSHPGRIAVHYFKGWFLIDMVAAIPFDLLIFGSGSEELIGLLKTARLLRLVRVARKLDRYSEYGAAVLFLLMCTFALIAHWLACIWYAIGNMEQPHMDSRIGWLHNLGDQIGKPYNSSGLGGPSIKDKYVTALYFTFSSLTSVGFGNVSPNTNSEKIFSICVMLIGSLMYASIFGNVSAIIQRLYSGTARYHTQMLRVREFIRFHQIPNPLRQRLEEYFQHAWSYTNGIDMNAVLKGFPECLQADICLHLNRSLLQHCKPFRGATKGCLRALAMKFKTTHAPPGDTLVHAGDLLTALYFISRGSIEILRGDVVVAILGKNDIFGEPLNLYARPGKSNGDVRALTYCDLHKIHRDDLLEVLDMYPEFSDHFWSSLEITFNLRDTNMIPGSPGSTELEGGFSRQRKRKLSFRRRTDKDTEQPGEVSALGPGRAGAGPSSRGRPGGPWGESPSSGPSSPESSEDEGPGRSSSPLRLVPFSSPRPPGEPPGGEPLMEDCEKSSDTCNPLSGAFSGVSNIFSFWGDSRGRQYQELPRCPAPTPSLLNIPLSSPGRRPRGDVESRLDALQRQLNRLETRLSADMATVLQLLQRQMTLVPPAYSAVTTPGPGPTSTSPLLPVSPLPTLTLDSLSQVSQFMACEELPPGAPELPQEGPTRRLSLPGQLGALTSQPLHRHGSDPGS

Compound | hERG current change (%, negative = inhibition) at 10uM
NC(=O)C1CCN(C2=C(Cl)C(=O)c3ccccc3C2=O)CC1 | 13.6%
CCCC(=O)c1ccc(N2CCN(C(=O)c3ccc(Br)cc3)CC2)c(F)c1 | 2.35%
CCOC(=O)N1CCN(CC(O)COc2cc(C)cc(C)c2)CC1.Cl (centres unmarked) | -12.7%
CCN1CCN(c2cc(C)c3cc(NC(=O)c4cncc(Br)c4)ccc3n2)CC1 | -51.8%
CCOc1ccc(Br)cc1C1C(C(=O)OC)=C(N)Oc2cc(N(C)C)ccc21 (centres unmarked) | 21.4%
O=S1OC(c2ccccc2)c2cc(Cl)ccc21 (centres unmarked) | 11%
CC(NC(=O)COC(=O)c1cn(-c2ccccc2)nc1-c1cccs1)c1ccccc1 (centres unmarked) | 0.115%
CCN(CC)S(=O)(=O)c1ccc(Oc2ccc(S(=O)(=O)N(CC)CC)cc2)cc1 | -22.7%
CC1CCN(CC(=O)Nc2ccccc2C(=O)NC2CC2)CC1 | -17.4%
C=CCn1cc(C(=O)OCC)c(=O)c2ccc(F)cc21 | 5.56%
N=c1c(C(=O)NC2CCCC2)cc2c(=O)n3ccccc3nc2n1Cc1ccccc1 | -78.6%
COc1ccc(C2CC(=O)c3cnn(-c4nc(C)cc(C)n4)c3C2)cc1OC (centres unmarked) | -4.84%
Clc1ccc(Cn2c(-c3cccnc3Cl)nc3ccccc32)cc1 | -70.7%
Cn1c(CS(=O)Cc2c(Cl)cccc2Cl)nnc1SCc1ccc(Cl)cc1 (centres unmarked) | -56.2%
COc1ccc(CNCCc2ccc(Cl)cc2)c(OC)c1OC.O=C(O)C(=O)O | -51.6%
CCNS(=O)(=O)c1ccc(CCC(=O)NCc2ccncc2)cc1 | 2.58%
CN1CCN(c2ccc(NC(=O)c3ccc4c(c3)OCO4)cc2)CC1 | -38.3%
Cc1c2cnn(CC(=O)NCCCN3CCCCC3)c(=O)c2c(C)n1Cc1ccccc1 | 9.96%
OCCCNc1c2ccccc2nc2ccccc12 | -65.6%
CC1CN(C(=O)CSc2nnc(NC(=O)NC(C)(C)C)s2)CC(C)O1 (centres unmarked) | 19%
CSc1nnc(C)c(=O)n1COC(=O)COc1ccc2ccccc2c1 | -7.33%
CCn1cnc2cc(NCc3ccncc3)ccc21 | 6.89%
COc1cccc(/C=N/Nc2ncc(C(F)(F)F)cc2Cl)c1O | 36.1%

Compound | hERG current change (%, negative = inhibition) at 10uM
CCOc1ccc(N2CC(C(=O)N3CCN(C(=O)c4ccco4)CC3)CC2=O)cc1 (centres unmarked) | -63.4%
Cc1ccc(-n2c(O)c(C=NC3CCS(=O)(=O)C3)c3ccccc3c2=O)c(C)c1 (centres unmarked) | -0.346%
Cc1ccc(NC(=O)C2CC2c2ccccc2)cc1 (centres unmarked) | 2.96%
CCOc1cc(C(=S)N2CCOCC2)ccc1OC(=O)c1cccc(C)c1 | -42%
CC1CCCC(C)N1CCCNC(=O)c1cc2c(s1)-c1ccccc1OC2 (centres unmarked) | -69.9%
CCOC(=O)C1CCCN(c2c(N3CCN(c4ccccn4)CC3)c(=O)c2=O)C1 (centres unmarked) | -55.5%
CCN(CC)S(=O)(=O)c1cccc(NC(=O)c2ccc(Br)cc2)c1 | 4.07%
CC1(C)CC(=O)c2sc(N3CCCCC3)nc2C1 | -2.83%
Cc1cccc(OCC(=O)N2CCN(C(=O)c3ccco3)CC2)c1 | -6.95%
NC(=O)CN1CCN(c2ccccc2F)CC1 | 4.12%
Cc1ccc(C)c(S(=O)(=O)N2CCCC2CNC(=O)C(=O)NCCc2ccco2)c1 (centres unmarked) | -21.2%
Cc1cccc(NC(=O)c2nc[nH]c2C(=O)NCC(=O)OCc2ccccc2)c1 | 9.54%
Cc1sc(NC(=S)NC(=O)c2ccc(C(C)(C)C)cc2)c(C#N)c1C | 6.48%
Cn1ncc2c(N3CCCCC3)nc(NCCCO)nc21 | 11.9%
CSc1ccccc1NC(=O)Cn1ccsc1=N | 33.3%
N/C(=N\OC(=O)N1CCOCC1)c1ccc(Br)cc1 | 17.6%
CN(C)C(=O)N1CCC(C(=O)N2CCCC(C(=O)c3cccc4ccccc34)C2)CC1 (centres unmarked) | -33.8%
CC(=O)c1sc2nc(=O)c(C)nn2c1C | -0.703%
O=S1(=O)N=C(N/N=C/c2ccco2)c2ccccc21 | 13.1%
CCn1c(SCC(=O)Nc2oc(-c3ccccc3)c(-c3ccccc3)c2C#N)nnc1-c1ccco1 | -30.8%
Clc1ccc(CN=C2Nc3ccccc3CS2)cc1 | 14.9%
COc1ccc(NC(=O)CN2CCC(NC(=O)c3ccc(OC)cc3)CC2)cc1 | -51.1%
COc1ccc2[nH]c(=O)c(CN(CCCN(C)C)C(=O)Nc3ccc(F)cc3)cc2c1 | -65.7%

Compound | hERG current change (%, negative = inhibition) at 10uM
CC(C)(C)OC(=O)CNC(=O)c1nc[nH]c1C(=O)NCC(=O)OC(C)(C)C | 3.98%
O=C(Cn1cnnn1)Nc1cccc(S(=O)(=O)N2CCCCC2)c1 | 18.2%
COc1ccc(CCNC(=O)CSCC(=O)Nc2ccccc2)cc1OC | 17.8%
COC(=O)C1=C(C(=O)c2ccc(C)cc2)C(c2ccc(OC)c(OC)c2)n2nnnc2N1 (centres unmarked) | 3.59%
CCOC(=O)C1(CCOc2ccccc2)CCN(Cc2ccc(COC)o2)CC1 | -63.7%
COc1ccc(CN2CCN(Cc3ccccc3)C(CCO)C2)cc1OC (centres unmarked) | -30.7%
CCOC(=O)C1=C(N)Oc2c(oc(CO)cc2=O)C1c1c(F)cccc1Cl (centres unmarked) | 0.47%
COc1ccc(-n2nc(C(=O)N3CCC(C#N)CC3)c3c4ccccc4n(C)c3c2=O)cc1 | -55.5%
O=C(c1ccc(F)cc1)C1CCN(C(=S)Nc2ccc(F)cc2)CC1 | -57.2%
COC(=O)c1ccc(OC(=O)CCN2c3ccccc3Sc3ccccc32)cc1 | 8.91%
O=C(COc1ncnc2ccccc12)Nc1ccc(Cl)c([N+](=O)[O-])c1 | -7.85%
COC(=O)C1C(O)=C(C=NCc2ccccc2)C(=O)CC1(C)C (centres unmarked) | -5.13%
Cc1ccc(C(C)C)c(OCC(=O)N2CCN(CC(=O)N3CCOCC3)CC2)c1 | 1.81%
O=C(COC(=O)c1cc(Cl)ccc1O)NCCNC(=O)COC(=O)c1cc(Cl)ccc1O | 21.4%
CC(C)/C=N\NC(=O)CCCCC(=O)N/N=C/C(C)C | 6.11%
O=C(Nc1ccccc1)C1CCCN(C(=O)c2ccc(F)cc2)C1 (centres unmarked) | -51.8%
O=S(=O)(Nc1cccc2ccccc12)c1cccc2nonc12 | 3.98%
Cc1ccc(NC(=O)COC(=O)Cc2c[nH]c3ccccc23)cc1C | -7.15%
CCCCCC(O)(CCN1CCCCC1)c1ccccc1.Cl (centres unmarked) | -82.4%
Cn1cnnc1SCC(=O)Nc1cc(S(=O)(=O)N2CCCCCC2)ccc1Cl | -17.8%
C=CCNCC(O)COc1ccc(C(C)=O)cc1OC.O=C(O)C(=O)O (centres unmarked) | -6.16%
COc1ccc(NS(=O)(=O)c2cccc(NC(=O)C3=NN(c4ccccc4)C(=O)CC3)c2)cc1 | -35.1%
CCN(CC(=O)Nc1ccc(NC(C)=O)cc1)C(=O)/C=C/c1ccc2c(c1)OCO2 | 0.823%

Compound | hERG current change (%, negative = inhibition) at 10uM
CCN1CCN(c2ccc(NC(C)=O)cc2Cl)CC1 | -1.19%
O=C(CN1C(=O)COc2ccccc21)NCCN1CCOCC1 | 11.3%
CCn1cc(C(=O)NCCN(CC(C)C)CC(C)C)c(=O)c2cc(S(=O)(=O)N3CCOCC3)ccc21 | -14.1%
Cc1ccc(NS(=O)(=O)c2ccc3c(c2)n(C)c(=O)n3C)cc1C | 14.2%
CCN(CC)C(C(=O)Nc1ccc(C(C)C)cc1)c1ccc2c(c1)OCO2 (centres unmarked) | -9.99%
Fc1ccccc1Nc1nc2ccccc2n2nnnc12 | 7.8%
CCN(CC)CCNCC(=O)Nc1ccc(Cl)cc1C(=O)c1ccccc1.O=C(O)C(=O)O | -75.2%
CCOc1ccc(NS(=O)(=O)c2ccc(Cl)c(C(=O)N(C)Cc3cccnc3)c2)cc1 | -25.9%
O=C(Cn1cc(C(F)(F)F)ccc1=O)N/N=C/c1ccccc1O | -7.65%
Cc1ccc(S(=O)(=O)Nc2ccc3c(c2)nc(CCN2CCN(c4ccccn4)CC2)n3C)cc1 | -84.6%
CCN(C(=O)c1sc(N)c(C#N)c1C)C1CCCCC1 | 9.21%
O=C(CN1CCOCC1)Nc1ncc(Cc2cccc(Cl)c2)s1 | -43%
COC(=O)c1c(SCc2ccc(C#N)cc2)nc(=O)[nH]c1C | -76.9%
O=C(NCc1ccccc1Cl)c1ccc2c(c1)SC1=NS(=O)(=O)CCN12 | -7.44%
Cc1ccc(NC(=O)c2ccc(OC(F)F)cc2)cc1S(=O)(=O)N(C)C | -10.4%
COC(=O)C1=C(c2ccccc2)C[C@@H]2CC[C@H]1N2C(=O)NCCCOC(C)C | 0.331%
CC1(C)CC2CC(C)(CN2C(=S)NC(=O)c2ccccc2Cl)C1 (centres unmarked) | 3.14%
CCCNC(=O)N1c2ccccc2Sc2ccccc21 | 10.5%
CSc1ccc(CN(C)C(=O)c2cccc(S(=O)(=O)N3CCN(Cc4ccccc4)CC3)c2)cc1 | -1.76%
COc1ccc2cc(CN(C(=O)Nc3ccccc3OC)C3CCCC3)c(=O)[nH]c2c1 | -46.9%
